Experimental data reported in PubChem BioAssay (EPA / NIEHS).
Where “and” joins values, the source holds several entries; their conditions need not be identical. Equal entries are not always repeated. Results filed as inconclusive are left out. Some compounds were tested as several samples or in several runs, with calls that do not always agree. Calls of active or inactive are those of the source. Rule for the calls, unless noted: active = hit-call score of the fitted dose curve at least 0.9, where 1 is the maximum; inactive = score below 0.9.

Assays:
[1] = read-out: Interleukin-8 (IL8), CXCL8 (gene 3576); assay: BSK_3C_IL8: BioMAP Diversity Plus: 3C Assay for Interleukin-8 (IL8) Biomarker Activity (AID 2283020); settings: primary human endothelial cells (HUVEC); actives raise or lower the signal
Summary of the method: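 HUVEC, 3C stimulation; 24 h compound exposure; IL-8 read by ELISA; gain or loss of signal fitted relative to DMSO control.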

[2] = read-out: Monokine induced gamma interferon (MIG), CXCL9 (gene 4283); assay: BSK_3C_MIG: BioMAP Diversity Plus: 3C Assay for Monokine induced gamma interferon (MIG) Biomarker Activity (AID 2283021); settings: primary human endothelial cells (HUVEC); actives raise or lower the signal;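 for AC50: MIG protein level measured by immunoassay in the treated endothelial cultures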
Summary of the method: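 HUVEC, 3C system; 24 h chemical exposure; MIG by ELISA; bidirectional fit vs DMSO baseline.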

[3] = biological target: human Vitamin D Receptor (VDR), VDR (gene 7421) (UniProt P11473); assay: ATG_VDR_TRANS: Attagene TRANS-FACTORIAL HepG2 Assay for human Vitamin D Receptor (VDR) (AID 2283022; active = hit-call score of the fitted dose curve at least 0.9, where 1 is the maximum)
Summary of the method: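 Transactivation by an exogenous VDR-Gal4 chimera in transiently transfected HepG2 cells was measured as reporter transcript level 24 hours after chemical treatment. RT-PCR products were analysed by capillary electrophoresis and fitted in the positive direction relative to DMSO.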

[4] = BSK_3C_SRB: Viability Assessment in the BioMAP Diversity Plus: 3C Assay (AID 2283023); settings: primary human endothelial cells (HUVEC);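 note: fitted both ways against DMSO so a hit may be signal rise or drop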
Summary of the method: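 Cytotoxicity readout in parallel HUVEC 3C cultures: after 24 h compound exposure, cells fixed with 10% TCA, stained with 0.1% SRB and read at 560 nm. Gain or loss relative to DMSO fitted.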

[5] = BSK_3C_Vis: BioMAP Diversity Plus: 3C Assay for Morphology Visualization (AID 2283025); settings: primary human endothelial cells (HUVEC);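 note: fitted both ways so gain or loss versus DMSO counts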;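 for AC50: light microscopy image of cell morphology used as background control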
Summary of the method: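 HUVEC, 3C system; light microscopy of morphology at 24 h post-dose. Bidirectional fit vs DMSO baseline. Secondary readout, background-control function.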

[6] = BSK_4H_SRB: Viability Assessment in the BioMAP Diversity Plus: 4H Assay (AID 2283027); settings: primary human endothelial cells (HUVEC);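 note: cells exposed to compound for 24 h before staining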;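 for AC50: curves fitted both ways versus DMSO so AC50 may be loss or gain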
Summary of the method: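 Cytotoxicity read-out in primary human endothelial cells: after 24 h compound exposure, cells were TCA-fixed (10%), stained with 0.1% SRB and absorbance taken at 560 nm. Values fitted in both directions relative to DMSO.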

[7] = BSK_BE3C_SRB: Viability Assessment in the BioMAP Diversity Plus: BE3C Assay (AID 2283028); settings: primary human bronchial epithelial cells;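 note: measured 24 h after chemical dosing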;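 for AC50: fitted both ways so AC50 may mark signal gain or loss versus DMSO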
Summary of the method: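 Cytotoxicity read-out: SRB (0.1%) staining of TCA-fixed (10%) human lung bronchial epithelial cells, absorbance 560 nm, 24 h post-dosing. Curves fitted both directions relative to DMSO.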

[8] = read-out: Thrombomodulin, THBD (gene 7056); assay: BSK_3C_Thrombomodulin: BioMAP Diversity Plus: 3C Assay for Thrombomodulin Biomarker Activity (AID 2283029); settings: primary human endothelial cells (HUVEC); actives raise or lower the signal
Summary of the method: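 HUVEC, 3C conditions; compound 24 h; thrombomodulin by ELISA; bidirectional curve fit vs DMSO baseline; parallel SRB total-protein staining for cytotoxicity.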

[9] = read-out: Matrix Metallopeptidase 1 (MMP1), MMP1 (gene 4312); assay: BSK_BE3C_MMP1: BioMAP Diversity Plus: BE3C Assay for Matrix Metallopeptidase 1 (MMP1) Biomarker Activity (AID 2283024); settings: primary human bronchial epithelial cells; actives raise or lower the signal
Summary of the method: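 ELISA read-out of MMP1 in human lung bronchial epithelial primary cultures, 24 h post-dose; bidirectional curve fit vs DMSO baseline, gain or loss of signal scored.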

[10] = read-out: Pselectin, SELP (gene 6403); assay: BSK_4H_Pselectin: BioMAP Diversity Plus: 4H Assay for Pselectin Biomarker Activity (AID 2283026); settings: primary human endothelial cells (HUVEC); actives raise or lower the signal
Summary of the method: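 HUVEC, 24 h chemical exposure; P-selectin read by ELISA. Bidirectional curve fit vs DMSO baseline; gain or loss of signal scored.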

Measured: AC50

human Vitamin D Receptor (VDR), VDR (gene 7421), sequence (P11473 whole entry, looked up, the tested form may be a part): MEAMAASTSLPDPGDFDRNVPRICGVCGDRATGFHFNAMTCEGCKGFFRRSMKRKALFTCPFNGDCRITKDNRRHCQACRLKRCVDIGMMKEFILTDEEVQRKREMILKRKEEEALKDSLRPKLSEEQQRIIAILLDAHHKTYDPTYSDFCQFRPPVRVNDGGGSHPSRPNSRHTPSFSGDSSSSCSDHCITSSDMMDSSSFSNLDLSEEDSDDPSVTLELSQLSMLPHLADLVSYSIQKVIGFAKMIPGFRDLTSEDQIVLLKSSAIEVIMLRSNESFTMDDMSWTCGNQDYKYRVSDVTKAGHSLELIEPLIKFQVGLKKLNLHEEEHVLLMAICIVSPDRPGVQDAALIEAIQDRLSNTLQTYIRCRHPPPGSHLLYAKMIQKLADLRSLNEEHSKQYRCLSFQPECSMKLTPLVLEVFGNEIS

CCCCCCCO
not listed: [9] | [10]
inactive: all other assays above

C=CC(=O)NC(C)(C)C
inactive: all assays above

CCCCC1C(=O)N(c2ccccc2)N(c2ccccc2)C1=O
active: [5] 37.5 µM
not listed: [9] | [10]
inactive: all other assays above

Cc1ccc([N+](=O)[O-])cc1N
not listed: [9]
inactive: all other assays above

C=CC(=O)OCC(C)OCC(C)OCC(C)OC(=O)C=C (stereo not given)
active: [1] 20 µM | [2] 35.5 µM | [4] 20 µM | [5] 16 µM | [10] 13.2 µM | [6] 12.1 µM
inactive: [3] | [9] | [7] | [8]

CC/C=C\CCOC(=O)c1ccccc1O
active: [1] 34.7 µM | [4] 29.9 µM | [5] 37.1 µM | [6] 14.2 µM
not listed: [10]
inactive: all other assays above

O=C(O)C(F)(F)C(F)(F)C(F)(F)C(F)(F)C(=O)O
not listed: [5]
inactive: all other assays above

Fc1ccc(Br)cc1
inactive: all assays above

CCCCCCCCCCCC(C)=O
active: [1] 28.6 µM | [2] 35 µM | [4] 29.9 µM | [5] 37.8 µM | [10] 28.1 µM | [6] 33.9 µM
inactive: [3] | [7] | [8]

C=CC(=O)OCCCCCCOC(=O)C=C
inactive: [3] | [7] | [8]
active: [1] 12.3 µM | [2] 20 µM | [4] 20 µM | [5] 12.9 µM | [10] 10.3 µM | [6] 20 µM

C=C(C)C(=O)OCCCCCCCCCCCC
not listed: [9] | [10]
inactive: all other assays above

CC(C)[N+](C)(CCOC(=O)C1c2ccccc2Oc2ccccc21)C(C)C
inactive: all assays above

CCc1cccc(C)c1N(C(=O)CS(=O)(=O)O)C(C)COC (stereo not given)
not listed: [9] | [10]
inactive: all other assays above

CC1(C)CC(O)CC(C)(C)N1[O]
not listed: [9] | [10]
inactive: all other assays above

CC(Cl)COP(=O)(OCC(C)Cl)OCC(C)Cl (stereo not given)
not listed: [10]
inactive: all other assays above

CC(CCC(=O)O)(c1ccc(O)cc1)c1ccc(O)cc1
not listed: [5] | [10]
inactive: all other assays above

CCNc1nc(NC(C)(C)C)nc(OC)n1
not listed: [9]
inactive: all other assays above

c1ccc2sc(SSN3CCOCC3)nc2c1
active: [4] 6.19 µM | [5] 8.8 µM | [6] 5.2 µM
inactive: [1] | [2] | [3] | [7]

CCCCCCCCCCCC(=O)N(C)CC(=O)O
not listed: [5] | [9] | [10]
inactive: all other assays above

C=CC(=O)NCOCCCC
inactive: all assays above

C=CC(=O)OCCCCCCCC(C)C
active: [8] 6.25 µM
not listed: [9] | [10]
inactive: all other assays above

C[N+](C)(C)CCCNS(=O)(=O)C(F)(F)C(F)(F)C(F)(F)C(F)(F)C(F)(F)C(F)(F)C(F)(F)C(F)(F)F
active: [1] 44.3 µM | [4] 30.7 µM and 20.8 µM
inactive: [1] | [2] | [3] | [6] | [7] | [8]

Oc1ccc(/C=C/c2cc(O)cc(O)c2)cc1
active: [5] 20 µM | [6] 20 µM
not listed: [10]
inactive: all other assays above

Nc1cccc(N)n1
not listed: [10]
inactive: all other assays above

Clc1cc(Cl)c(Cl)c(Cl)c1Cl
not listed: [9] | [10]
inactive: all other assays above

CCCCCCCCC(CO)CCCCCC (stereo not given)
inactive: all assays above

CC/C=C\C/C=C\C/C=C\CCCCCCCC(=O)OC
active: [1] 37.2 µM | [2] 37.2 µM | [4] 29.8 µM | [9] 33.6 µM | [5] 37.5 µM | [6] 20 µM | [7] 28.5 µM | [8] 5.05 µM
inactive: [3]

CC(C)c1cccc(C(C)C)c1N
active: [5] 37.5 µM | [6] 33.5 µM
not listed: [3]
inactive: all other assays above

COC(OC)(C(=O)c1ccccc1)c1ccccc1
active: [1] 0.016 µM
not listed: [9] | [10]
inactive: all other assays above

CCCCCC1=CCCC1=O
active: [9] 0.016 µM
not listed: [10]
inactive: all other assays above

CCCCCCOC(=O)CCCCC(=O)OCCCCCC
inactive: all assays above

COc1ccc(C(=O)/C(Br)=C\C(=O)O)cc1
active: [1] 20 µM and 25.9 µM | [2] 35.3 µM and 34.3 µM | [5] 37.4 µM and 37.5 µM | [10] 6.04 µM and 16.3 µM | [6] 20 µM and 17.1 µM | [8] 34.9 µM and 35.4 µM
inactive: [3] | [4] | [9] | [7]

CCOC(=O)C1=NOC(c2ccccc2)(c2ccccc2)C1
active: [1] 3.97 µM
not listed: [9] | [10]
inactive: all other assays above

Oc1ccccc1Cc1ccccc1O
inactive: [1] | [2] | [3] | [4] | [6] | [7] | [8]
active: [8] 11.7 µM

CCCCCCCCCCCC(=O)OCC
inactive: [3]

CC1=CC=C(C(C)C)CC1
not listed: [3] | [9] | [10]
inactive: all other assays above

O=C(Oc1ccccc1)c1ccccc1C(=O)Oc1ccccc1
active: [4] 20 µM
not listed: [3] | [10]
inactive: all other assays above

c1ccc2c(c1)[nH]c1ccccc12
inactive: [1] | [2] | [4] | [5] | [6] | [7] | [8]
active: [8] 6.87 µM

CC(C)(C)C1CCC(=O)CC1
inactive: [3]

c1ccc(Nc2cccc3ccccc23)cc1
inactive: [8]
active: [1] 27.6 µM and 24.6 µM | [2] 36.5 µM and 31.8 µM | [4] 31.8 µM and 34 µM | [6] 33.3 µM and 35.6 µM | [7] 27.4 µM and 28.4 µM

Oc1c(Cl)cc(Cl)c(Cl)c1Cl
active: [1] 20 µM | [4] 20 µM | [9] 4.31 µM | [5] 16.6 µM | [6] 24.5 µM
inactive: [2] | [7] | [8]

CCN1CN(CC)CN(CC)C1
not listed: [3] | [9]
inactive: all other assays above

O=C1CCCCCCCCCCC1
not listed: [3] | [9] | [10]
inactive: all other assays above

CCCCC(CC)COS(=O)(=O)O (stereo not given)
inactive: [3]

O=C1CCCCCCCCCCCN1
not listed: [3] | [10]
inactive: all other assays above

Nc1nc(N)nc(-c2ccccc2)n1
not listed: [3] | [5] | [9]
inactive: all other assays above

Nc1ccc(C(=O)O)cc1
not listed: [3] | [9] | [10]
inactive: all other assays above

CCCCCCC=O
not listed: [3] | [9] | [10]
inactive: all other assays above

CC(C)(CO)COC(=O)C(C)(C)CO
inactive: [3]

CC(C)CCCCCOC(=O)CS
not listed: [3] | [9]
inactive: all other assays above

CC=C(C)C=CC=C(C)C
active: [8] 3.97 µM
not listed: [3] | [9]
inactive: all other assays above

CCCC(C)C(=O)OCC (stereo not given)
inactive: [1] | [2] | [4] | [6] | [7] | [8]

CCOC(=O)/C=C\C(=O)OCC
not listed: [3] | [9]
inactive: all other assays above

CC(C)COC(=O)CC(C(=O)OCC(C)C)S(=O)(=O)O (stereo not given)
inactive: [3]

CC=C(C)C(C)=O
not listed: [3] | [9]
inactive: all other assays above

Cc1c(O)cccc1O
not listed: [3] | [10]
inactive: all other assays above
